Source: PubChem BioAssay (EPA / NIEHS)
Several values for one entry are separate records, joined by “and”; a condition that tells them apart may be missing. Equal values may be shown once. More than one record can exist for a structure, and the calls need not agree. Activity calls are given as the source filed them. The calls were made as follows: active = hit-call score of the fitted dose curve at least 0.9, where 1 is the maximum; inactive = score below 0.9.

Read-out: Monocyte Chemoattractant Protein-1 (MCP1), CCL2 (gene 6347)
Assay: BSK_4H_MCP1: BioMAP Diversity Plus: 4H Assay for Monocyte Chemoattractant Protein-1 (MCP1) Biomarker Activity (AID 2283018)
Conditions: primary human endothelial cells (HUVEC); actives raise or lower the signal
Experimental: BSK_4H is a cell-based, multiplexed-readout assay that uses umbilical vein endothelium, a human vascular primary cell, with measurements taken at 24 hours after chemical dosing in a 96-well plate.BSK_4H_MCP1 is an assay component measured in the BSK_4H assay. It measures MCP-1 antibody related to regulation of gene expression using ELISA technology.Data from the assay component BSK_4H_MCP1 was analyzed into 1 assay endpoint. This assay endpoint, BSK_4H_MCP1, was analyzed with bidirectional fitting relative to DMSO as the negative control and baseline of activity. Using a type of binding reporter, gain or loss-of-signal activity can be used to understand changes in the signaling as they relate to the gene CCL2. Furthermore, this assay endpoint can be referred to as a primary readout, because this assay has produced multiple assay endpoints where this one serves a signaling function. To generalize the intended target to other relatable targets, this assay endpoint is annotated to the cytokine intended target family, where the subfamily is chemotactic factor.
The levels of cell surface (or secreted, indicated by the prefix "s") biomarker endpoints were measured by ELISA. Overt cytotoxicity to cells in confluent adherent cultures (all systems other than the BT system) was assessed by measuring total protein levels using sulforhodamine B (SRB) staining in parallel cultures at the time of biomarker measurements, indicated as SRB endpoints. For proliferation assays for adherent cell types, individual cell types are cultured at sub-confluence and relative cell numbers quantified by SRB staining at time points optimized for each system (48 h: 3C and CASM3C systems; 72 h: BT and HDF3CGF systems; 96 h: SAg system). SRB was performed by staining cells with 0.1% SRB after fixation with 10% TCA and reading wells at 560 nm.Viability and proliferation of PBMC (T cells) was quantified by Alamar Blue reduction for the SAg and BT systems. For PBMC viability (referred to as PBMC Cytotoxicity within the assay endpoint names), cells were plated (75,000/well in a 96-well plate) and then chemical samples added for 1 h before addition of activators, SEB and TSST-1 (20 ng/mL final concentration each). Cells were incubated for 90 h. Then, Alamar Blue (20 uL/well) (Invitrogen, Cat DAL1100) was added for 6 h, and the plates were read with a fluorescence microplate reader at 546/580 nm (excitation/emission). For PBMC proliferation, cells were plated and activated as above but incubated for only 16 h prior to addition of Alamar Blue. Plates were read after 6 h.

SMILES | outcome | AC50
CCCOC(=O)c1ccccc1C(=O)OCCC | inactive | –
O=[N+]([O-])O | inactive | –
CC(C)(C)C(O)C(Oc1ccc(-c2ccccc2)cc1)n1cncn1 (stereo not given) | – | 31.8 µM (active)
c1ccc(Nc2ccc3ccccc3c2)cc1 | – | 30.7 µM (active)
COCC(=O)N(c1c(C)cccc1C)N1CCOC1=O | inactive | –
CCCC[N+](CCCC)(CCCC)CCCC | inactive | –
O=c1[nH]c(Cl)c(Cl)cc1Cl | inactive | –
CC(C)(c1cc(Cl)c(O)c(Cl)c1)c1cc(Cl)c(O)c(Cl)c1 | – | 20 µM (active)
O=P1(NCCCl)OCCCN1CCCl (stereo not given) | inactive | –
O=S(=O)(c1ccccc1)c1ccccc1 | inactive | –
CCCCCCCCCCCC#N | – | 20.6 µM (active)
C=CC(=O)OCC(CC)CCCC (stereo not given) | inactive | –
CC(=O)/C=C/c1ccccc1 | inactive | –
Oc1ccc(C2(c3ccc(O)cc3)c3ccccc3-c3ccccc32)cc1 | – | 13.2 µM (active) and 11.4 µM (active)
O=C1C=CC(=O)C=C1 | inactive | 33.4 µM (active)
CC(C)COP(=O)(OCC(C)C)OCC(C)C | inactive | –
CCC(C)c1cc([N+](=O)[O-])cc([N+](=O)[O-])c1OC(=O)C=C(C)C (stereo not given) | – | 5.34 µM (active)
COc1ccc(CO)cc1 | inactive | –
O=c1c2ccccc2c(=O)c2c1cc(Cl)c1[nH]c3c([nH]c12)c(Cl)cc1c(=O)c2ccccc2c(=O)c13 | inactive | –

SMILES | outcome | AC50
Nc1ccc(-c2ccc(N)c(N)c2)cc1N | – | 20 µM (active)
O=C(O)CCCc1ccc(N(CCCl)CCCl)cc1 | inactive | –
Clc1ccc(-c2ccccc2)cc1 | – | 27.5 µM (active)
C=CCN(CC=C)C(=O)C(Cl)Cl | inactive | –
CCc1cc(C)cc(CC)c1-c1c(OC(=O)C(C)(C)C)n2n(c1=O)CCOCC2 | inactive | –
N#CCCCCC#N | inactive | –
[Cd+2].[Cl-].[Cl-] | inactive | –
O=[N+]([O-])c1ccc(Cl)cc1 | inactive | –
CC1(C)[C@H](C(=O)O[C@H](C#N)c2cccc(Oc3ccccc3)c2)[C@@H]1C=C(Br)Br | inactive | 0.252 µM (active)
Oc1cc(Cl)ccc1Cl | inactive | –
O=[N+]([O-])C=Cc1ccccc1 | – | 8.93 µM (active)
Cc1ccc(OP(=O)(Oc2ccc(C)cc2)Oc2ccc(C)cc2)cc1 (tested in a mixture with another compound) | – | 2.31 µM (active)
CC(C)CCCCCCCOC(=O)c1ccccc1C(=O)OCCCCCCCC(C)C | inactive | –
O=C(CCl)c1ccccc1 | – | 5.41 µM (active)
CC(C)CCCCCCCOP(=O)(Oc1ccccc1)Oc1ccccc1 | – | 4.92 µM (active)
O=C1C(Cl)=C(Cl)C(=O)C(Cl)=C1Cl | – | 12.3 µM (active)
CNC(=O)Oc1cc(C)c(SC)c(C)c1 | inactive | –
COC(C)(C)CCC[C@H](C)C/C=C/C(C)=C/C(=O)OC(C)C | – | 29.8 µM (active)
CC(C)(C)C(=O)CCl | inactive | –
